Test [1] can be described thus: qHTS assay to identify small molecule agonists of the NFkB signaling pathway (AID 1159509; active = well fitted curve in the direction sought with a large enough effect in the signal ratio in the repeat runs, not every such curve was filed as active; the % refers to the signal ratio; also: series mostly up to about 61 µM). The essentials: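 NFkB-bla ME-180 cells carry a beta-lactamase reporter under an NF-kB response element. They were plated overnight, then exposed to compounds for 5 h at 37 C. Read-out is LiveBLAzer FRET after 1.5 hr at room temperature (405 nm excitation; 460/530 nm emission).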

A short description of test [2]: qHTS assay to identify small molecule agonists of the NFkB signaling pathway - cell viability counter screen (AID 1159515; calls by dose curve; also: nearly all actives have a fitted effect of over 55% in size; also: potency is read from the fitted curve at half-maximal effect). The method, boiled down: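 NFkB-bla ME-180 cells, 2,000/well, were plated overnight at 37 C, 5% CO2, then exposed to compounds in DMSO for 5 hr. After the bla FRET read, CellTiter-Glo was added to the same wells; luminescence was read after 30 min at room temperature.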

Test [3] is described as follows: qHTS assay to identify small molecule agonists of the endoplasmic reticulum stress response signaling pathway (AID 1159516; active = well fitted activation curve with a large enough effect in the signal ratio in the repeat runs, not every such curve was filed as active; the % refers to the signal ratio). The essentials: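 CellSensor ESRE-bla HeLa cells, carrying a beta-lactamase reporter driven by the ER stress response element, were plated overnight and exposed to compounds for 5 hr at 37 C. Reporter activity was read as FRET substrate fluorescence after 2 hr at room temperature.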

Test [4] can be described thus: qHTS assay to identify small molecule agonists of the endoplasmic reticulum stress response signaling pathway - cell viability counter screen (AID 1159517; calls by dose curve; also: nearly all actives have a fitted effect of over 50% in size; also: potency is read from the fitted curve at half-maximal effect). The method, boiled down:
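ESRE-bla HeLa cells, 1,500 per well, seeded overnight then treated with compounds for 5 hr at 37 C. After the beta-lactamase read, viability in the same wells is measured by CellTiter-Glo luminescence after 30 min at room temperature.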

Test [5] in a line: qHTS assay to identify small molecule antagonists of the retinoid-related orphan receptor gamma (ROR-gamma) signaling pathway - cell viability counter screen (AID 1159520). Also: nearly all actives have a fitted effect of over 50% in size. Also: potency is read from the fitted curve at half-maximal effect. The method, boiled down: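 Tet-on ROR gamma CHO cells were given compounds for 2 hr, then doxycycline hyclate at 1 uM final, and incubated 16 hr at 37 C. Viability was measured as ATP content by CellTiter-Glo luminescence.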

Test [6] addresses Nuclear receptor ROR-gamma (Homo sapiens) (UniProt P51449). Nature of the test: qHTS assay to identify small molecule antagonists of the retinoid-related orphan receptor gamma (ROR-gamma) signaling pathway (AID 1159521; also: nearly all actives have a fitted effect of over 50% in size; also: potency is read from the fitted curve at half-maximal effect). The essentials:
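Luminescence readout (ONE-Glo, 30 min RT) after 16 h doxycycline induction; loss of signal scored as antagonism. CHO cells with TET-inducible RORγ and RORE-LUC reporter; compounds added 2 h before 1 uM final doxycycline.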

The nature of test [7]: qHTS assay to identify small molecule agonists of the AP-1 signaling pathway - cell viability counter screen (AID 1159525; calls by dose curve; also: nearly all actives have a fitted effect of over 55% in size; also: potency is read from the fitted curve at half-maximal effect). The essentials:
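AP-1-bla ME-180 cells in Opti-MEM with 0.5% dialyzed FBS, compound exposure 5 h at 37 C in 15-point titration. Viability read in the same wells as ATP content by CellTiter-Glo luminescence, normalised to tetra-n-octylammonium bromide and DMSO controls.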

A short description of test [8]: qHTS assay to identify small molecule agonists of the RXR signaling pathway - cell viability counter screen (AID 1159529). Also: nearly all actives have a fitted effect of over 50% in size. Also: potency is read from the fitted curve at half-maximal effect. The method, boiled down:
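Luminescence from CellTiter-Glo (30 min, RT) measured viability in the same wells as the beta-lactamase reporter readout. Cells: GeneBLAzer RXR-alpha HEK 293T, 2% charcoal-stripped FBS. Compound exposure 16 hr, 37 C.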

Test [9] in a line: qHTS assay to identify small molecule antagonists of the retinoid acid receptor (RAR) signaling pathway - cell viability counter screen (AID 1159551). Also: nearly all actives have a fitted effect of over 35% in size. The method, boiled down: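 C3RL4 cells were seeded overnight at 37 C, then treated with compounds plus 1 uM (final) retinol for 6 h at 37 C. Viability was read as ATP by CellTiter-Glo luminescence after 30 min at room temperature.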

Test [10] is described as follows: qHTS assay to identify small molecule antagonists of the estrogen related receptor (ERR) signaling pathway from Tox21 library - cell viability counter screen (AID 1224834). Also: nearly all actives have a fitted effect of over 30% in size. Also: potency is read from the fitted curve at half-maximal effect. The essentials: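 ERR reporter cells were plated 6 h before compound addition, then exposed to test compounds in DMSO for 17.5 h at 37 C. Viability was read as CellTiter-Fluor fluorescence after a 30-minute incubation at 37 C.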

For test [11], the target named is Retinoic acid receptor RXR-alpha (Homo sapiens) (UniProt P19793). Nature of the test: qHTS assay to identify small molecule agonists of the RXR signaling pathway (AID 1159527; calls by dose curve; also: nearly all actives have a fitted effect of over 35% in size). The essentials:
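Agonist mode; 9-cis retinoic acid positive control. HEK 293T UAS-bla reporter cells, 2% charcoal-stripped FBS, 16 hr compound exposure at 37 C/5% CO2. LiveBLAzer B/G FRET substrate 2 hr RT; ex 405, em 460/530 nm.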

The nature of test [12]: qHTS assay to identify small molecule antagonists of the retinoic acid receptor (RAR) signaling pathway (AID 1159552; also: nearly all actives have a fitted effect of over 50% in size). The essentials: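 Luminescence from a RARE luciferase reporter in C3RL4 cells served as read-out. Cells received compounds together with 1 uM final retinol and incubated 6 hr at 37 C before detection reagent was added for 30 min at room temperature.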
A short description of test [13]: qHTS assay to identify small molecule agonists of the retinoic acid receptor (RAR) signaling pathway (AID 1159553). Also: potency is read from the fitted curve at half-maximal effect. The method, boiled down:
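C3RL4 cells carrying a RARE luciferase reporter were plated overnight at 37 C, then exposed to compounds in DMSO for 6 hr at 37 C and 5% CO2. Luminescence was read 30 min after luciferase reagent addition at room temperature.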

A short description of test [14]: qHTS assay to identify small molecule antagonists of the estrogen related receptor (ERR) signaling pathway - cell viability counter screen (AID 1224818).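 Also: series mostly up to about 46 µM; viability measured after 17.5 h of compound exposure.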 The method, boiled down: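 ERR reporter cells plated 6 h at 37 C/5% CO2, then compounds in DMSO pin-transferred and incubated 17.5 h at 37 C. Viability read as CellTiter-Fluor fluorescence after 30 min at 37 C.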

The nature of test [15]: qHTS assay to identify small molecule antagonists of the estrogen related receptor signaling pathway with the pleiotropic PPARgamma coactivator (PGC) cell viability counter screen (AID 1224822; also: series mostly up to about 46 µM). The essentials: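 PGC/ERR cells were seeded at 2,000 cells/well, rested 6 h at 37 C/5% CO2, then given compounds in DMSO by pin tool and incubated 17.5 h at 37 C. Viability came from CellTiter-Fluor fluorescence after 30 min.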

Test [16] can be described thus: qHTS assay to identify small molecule agonists of the AP-1 signaling pathway (AID 1159526; calls by dose curve).
Test [17] is described as follows: qHTS assay to identify small molecule agonists of the estrogen related receptor (ERR) signaling pathway (AID 1224820). The method, boiled down: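 ERR reporter cell line (from NTP), 2,000 cells/well, incubated 6 h before compound addition, then 18 h at 37 C. Luminescence measured 30 min after One-Glo reagent at room temperature.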
Test [18] concerns estrogen-related receptor alpha (ERRalpha) with PGC-1alpha coactivator, human. Nature of the test: qHTS assay to identify small molecule antagonists of the estrogen related receptor signaling pathway with the pleiotropic PPARgamma coactivator (PGC) (AID 1224821; calls by dose curve). The method, boiled down: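 PGC/ERR reporter cell line, plated 6 h before compound addition, then exposed 18 h at 37 °C. Luciferase activity read by luminescence 30 min after One-Glo addition; decrease indicates antagonism.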

Test [19] in a line: qHTS assay to identify small molecule agonists of the estrogen related receptor signaling pathway with the pleiotropic PPARgamma coactivator (PGC) (AID 1224823). The method, boiled down: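 PGC/ERR reporter cells seeded 6 h, then exposed to compounds (23 nL in DMSO) for 18 h at 37 C. One-Glo luciferase luminescence read after 30 min at room temperature.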

“And” between values parts separate entries of the source, which are not always exact repeats. Identical values can stand only once. Inconclusive results are not listed. Some compounds were tested as several samples or in several runs, with calls that do not always agree. The source made the active and inactive calls. Unless noted, calls follow the shape of the dose curve; as a rule, active = well fitted curve in the direction sought with a large enough effect in the repeat runs; inconclusive = weak or mixed curves; inactive = no such curve, though single readings can be large; an effect the other way counts as inactive or inconclusive.

Sequence of Retinoic acid receptor RXR-alpha (Homo sapiens) (P19793 whole entry, looked up): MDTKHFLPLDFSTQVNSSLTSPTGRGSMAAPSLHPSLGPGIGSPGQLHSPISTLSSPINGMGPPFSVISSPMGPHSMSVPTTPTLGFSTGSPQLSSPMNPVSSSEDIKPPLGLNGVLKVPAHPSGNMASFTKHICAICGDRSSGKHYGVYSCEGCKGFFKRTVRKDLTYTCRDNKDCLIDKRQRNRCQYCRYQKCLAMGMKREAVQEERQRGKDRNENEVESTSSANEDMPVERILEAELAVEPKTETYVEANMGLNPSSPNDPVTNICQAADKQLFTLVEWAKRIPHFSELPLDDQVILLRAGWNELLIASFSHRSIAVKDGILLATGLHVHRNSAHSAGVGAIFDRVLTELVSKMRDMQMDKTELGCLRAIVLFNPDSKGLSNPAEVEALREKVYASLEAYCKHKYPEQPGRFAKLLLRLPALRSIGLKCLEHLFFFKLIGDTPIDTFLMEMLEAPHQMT

For the compound `c1ccc2c(c1)Oc1ccccc1S2`, in [1], the outcome was inactive. Moreover, the Potency result in test [2], in test [3], in test [4], in [5], in test [6] and in test [7] was “inactive” throughout. The Potency result in [8], in [9] and in [10] was “inactive” in each case.
For `CN(C)CCN(Cc1cccs1)c1ccccn1`, the outcome in [1] was inactive. For the same compound, the Potency result in [2], in test [3], in test [4], in test [5], in test [7] and in test [11] was “inactive” throughout. Besides, the Potency result in [9], in test [12], in [13], in test [14], in test [15] and in [10] was “inactive” throughout.
In the case of `COc1cc([C@@H]2c3cc4c(cc3[C@H](O)[C@H]3COC(=O)[C@H]23)OCO4)cc(OC)c1OC`, in test [1], the compound was classed as inactive. In addition, the Potency result in [2], in test [4], in [5], in [7], in [9] and in test [13] was “inactive” each time. In [6], the Potency was 30.6 nM (active).
`CNCCCC12CCC(c3ccccc31)c1ccccc12`: in [1], the compound was classed as inactive. The Potency result in test [2], in [3], in test [7], in test [9] and in test [14] was “inactive” in each case. The Potency is 61.1 µM (active) and inactive in test [5]; 34.4 µM (active) and inactive in test [6]; 61.1 µM (active) and inactive in test [10].
For the compound `CCC(C)(O)CCCC(C)C` (stereo not given), the call in test [1] and in test [16] was inactive. The Potency entry in test [2], in test [3], in [4], in test [5], in [7] and in test [11] was “inactive” each time. Besides, the Potency result in [8], in test [9], in test [12], in [13] and in test [10] was “inactive” in each case.
For `O=CCCCC=O`, the call in test [1] and in test [16] was inactive. The Potency entry in [2], in test [7], in test [11], in test [9] and in test [10] was “inactive” each time. The Potency in test [4] was 54.9 µM (active); in [5], 61.1 µM (active); in [6], 29.6 µM (active) and inactive.
In the case of `c1ccc(Nc2ccccc2)cc1`, the call in test [1] was inactive. Besides, the Potency entry in test [2], in test [3], in test [4], in test [7], in test [9] and in [12] was “inactive” throughout. Also, the Potency entry in [13] was “inactive”. In addition, the Potency in test [5] is 54.4 µM (active) and inactive; in test [6] it was 13.7 µM (active) and inactive; in test [10] it was 48.5 µM (active) and inactive.
For the compound `S=C(NC1CCCCC1)NC1CCCCC1`, in [1], the result was inactive. The Potency entry in [2], in test [4], in test [5], in test [7], in test [8] and in [9] was “inactive” each time. In addition, the Potency entry in test [12] is “inactive”. In addition, the Potency in test [6] was 48600 nM (active); in [13] it was 9.5 µM (active) and 9.69 µM (active); in test [10], 13.7 µM (active).
On to `c1ccc2cc(Nc3ccc(Nc4ccc5ccccc5c4)cc3)ccc2c1`, for which the compound was classed as inactive in test [1] and in [16]. For the same compound, the Potency result in [2], in test [4], in [5], in test [6], in [7] and in test [8] was “inactive” throughout. For the same compound, the Potency entry in test [9], in test [12] and in test [13] was “inactive” throughout.
For `CC(=O)Oc1ccccc1C(=O)Nc1ncc([N+](=O)[O-])s1`, the compound was called inactive in test [1] and in test [16]. The Potency result in [2], in test [6], in [7] and in test [12] was “inactive” each time. For the same compound, the Potency in [4] is 889 nM (active) and inactive; in test [5], 3.93 µM (active) and 5.31 µM (active); in [13], 140 nM (active) and 188 nM (active); in test [10] it was 14 µM (active) and 18.8 µM (active).
For `CC(C)=CCC/C(C)=C\CO`, the Potency entry in test [2], in test [3], in [4], in test [5], in test [6] and in [7] was “inactive” in each case. Besides, the Potency entry in test [11], in test [8] and in test [9] was “inactive” throughout. Besides, the compound was classed as inactive in test [16].
Regarding `CC1=CCC(C(C)(C)O)CC1` (stereo not given), the compound was called inactive in test [1] and in [16]. For the same compound, the Potency entry in test [2], in [3], in test [4], in test [5], in test [7] and in [11] was “inactive” in each case. For the same compound, the Potency result in test [9] is “inactive”.
`CCCCc1oc2ccccc2c1C(=O)c1cc(I)c(OCCN(CC)CC)c(I)c1`: the call in [1], in [17] and in test [19] was inactive. The Potency in test [2] is 31.1 µM (active) and 26.8 µM (active); in test [4] it was 39.2 µM (active); in [5] it was 43.6 µM (active); in test [6], 19.5 µM (active) and 26.6 µM (active); in test [7], 31.1 µM (active); in [8], 12.4 µM (active) and 16.9 µM (active). Moreover, in [10], the Potency was 48.9 µM (active) and 29.8 µM (active). In addition, the Potency entry in test [3], in test [11] and in test [18] was “inactive” in each case.
On to `CC(=O)O[C@]1(C(C)=O)CC[C@H]2[C@@H]3C=C(Cl)C4=CC(=O)[C@@H]5C[C@@H]5[C@]4(C)[C@H]3CC[C@@]21C`, for which the compound was called inactive in test [1] and in test [16]. Besides, the Potency entry in test [2], in [3], in test [4], in test [5], in [7] and in test [8] was “inactive” in each case. The Potency entry in test [9], in [14] and in [15] was “inactive” throughout.
With `CN(C)C(=N)N=C(N)N`, the compound was classed as inactive in [1] and in test [16]. In addition, the Potency entry in test [2], in test [3], in test [4], in test [5], in [7] and in test [9] was “inactive” throughout. The Potency entry in test [13] is “inactive”.
Take `Cc1cccc([N+](=O)[O-])c1C`: the result in test [1] and in [16] was inactive. The Potency entry in test [2], in [3], in [4], in [5], in test [7] and in test [11] was “inactive” in each case. The Potency result in test [9], in test [12], in test [13] and in test [10] was “inactive” each time.

These data come from PubChem BioAssay (Tox21).
